# Results: PubChem BioAssay (NCI)
# The panel holds about 83,000 compounds, 20% with a hit somewhere; the sample as a whole holds those more often.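 Step 1: grow cells in 96-well plates. Step 2: add test compound at a single concentration. Step 3: incubate 48 h. Step 4: record percent growth.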 Active and inactive are the calls of the source. How the source made its calls: active means growth percent below 10; inactive means the rest.
# Columns and labels:
# Test in all cases: NCI-60 one-dose screen, 48 h (100 = growth as untreated, 0 = no growth, -100 = all killed)
# Settings in all cases: 10 µM unless noted
# T-47D breast = test system: T-47D breast
# MDA-MB-435 melanoma = test system: MDA-MB-435 melanoma
# SW-620 colon = test system: SW-620 colon
# MCF7 breast = test system: MCF7 breast
# HCT-116 colon = test system: HCT-116 colon
# HCC-2998 colon = test system: HCC-2998 colon
# KM12 colon = test system: KM12 colon
# BT-549 breast = test system: BT-549 breast
SMILES,growth (T-47D breast),growth (MDA-MB-435 melanoma),growth (SW-620 colon),growth (MCF7 breast),growth (HCT-116 colon),growth (HCC-2998 colon),growth (KM12 colon),growth (BT-549 breast)
Brc1ccc2c(c1)CN(C1CCCCC1)CO2,96.2% (inactive),103% (inactive),100% (inactive),106% (inactive),108% (inactive),102% (inactive),100% (inactive),
CCOC(=O)/C(C#N)=C(\C)CCc1ccccc1,98.9% (inactive),110% (inactive),103% (inactive),91.9% (inactive),87.7% (inactive),-6.07% (active),113% (inactive),
Cc1ccc(-c2cc(O)c(-c3ccc(C)cc3C)cc2O)c(C)c1,67.1% (inactive),66.5% (inactive),56.5% (inactive),49.2% (inactive),23.9% (inactive),77.7% (inactive),55.3% (inactive),
CCOc1ccc(/C=C(\C#N)c2cc3ccccc3[nH]2)cc1,39.7% (inactive),-28.8% (active),24.6% (inactive),24.7% (inactive),37.1% (inactive),72.5% (inactive),22.5% (inactive),
CN(C)Cc1ccc[nH]1,83.5% (inactive),110% (inactive),94.6% (inactive),97.9% (inactive),77.5% (inactive),,108% (inactive),
O=C(O)c1ccccc1C(F)(F)F,76.5% (inactive),107% (inactive),98.7% (inactive),92.8% (inactive),91.2% (inactive),,96.3% (inactive),
CCN=Cc1c(O)c(O)c(C(C)C)c2cc(C)c(-c3c(C)cc4c(C(C)C)c(O)c(O)c(C=NCC)c4c3O)c(O)c12,35% (inactive),68.1% (inactive),29.2% (inactive),27.3% (inactive),22.5% (inactive),38.9% (inactive),21.3% (inactive),
Nc1nc(Nc2ccccc2)c2ncn(Cc3ccc4c(c3)OCO4)c2n1,33.8% (inactive),-23.4% (active),23.1% (inactive),21.3% (inactive),35.2% (inactive),71% (inactive),26.2% (inactive),
c1ccc(-c2n[nH]c(-c3ccccn3)n2)nc1,95.8% (inactive),106% (inactive),117% (inactive),93.5% (inactive),110% (inactive),108% (inactive),128% (inactive),
CSc1nc(=S)c2nc(SC)n(-c3ccccc3)c2[nH]1,,,97.1% (inactive),90.7% (inactive),93.1% (inactive),115% (inactive),,104% (inactive)
CN(C)c1ccc(N=Nc2ccc3ccccc3c2)cc1,,101% (inactive),96.9% (inactive),43.9% (inactive),66% (inactive),99.8% (inactive),92.8% (inactive),101% (inactive)
CC(C)c1ccc(C(=O)Nc2nc3ccc(O)cc3s2)cc1,,22% (inactive),16% (inactive),9.03% (active),39.6% (inactive),-8.31% (active),15.7% (inactive),55.5% (inactive)
CC1Cc2ccc(OCCN(C)C)cc2C1=O (stereo unspecified),,102% (inactive),101% (inactive),100% (inactive),95.4% (inactive),109% (inactive),,99.3% (inactive)
O=C(CSc1nc2ccc([N+](=O)[O-])cc2[nH]1)Nc1ccc(F)c(Cl)c1,,,26.4% (inactive),9.25% (active),7.89% (active),32.9% (inactive),19.9% (inactive),-0.0932% (active)
C=CCCCCCCCCC(=O)OC(C)C,,111% (inactive),96.5% (inactive),98.2% (inactive),97.7% (inactive),112% (inactive),95.3% (inactive),108% (inactive)
CSc1nc(N)c(N=Nc2ccc(S(=O)(=O)Nc3nnc(C)s3)cc2)c(=O)[nH]1,112% (inactive),,93.4% (inactive),100% (inactive),109% (inactive),117% (inactive),98.6% (inactive),
CCN(CC)c1ccc(/C=C/c2ccc3cc(C)ccc3[n+]2CC)cc1,,-33.3% (active),17.6% (inactive),3.46% (active),7.53% (active),16.5% (inactive),,1.38% (active)
O=C1NC(=O)C(Cc2ccc(OCc3ccc(-c4cc(F)c(F)c(F)c4)cc3)cc2)S1 (stereo unspecified),57.6% (inactive),,95.2% (inactive),83.9% (inactive),83.9% (inactive),97.3% (inactive),81.9% (inactive),
COC(=O)[C@@H](NC(=O)NC(=O)NC(=O)CI)C(C)C,44.8% (inactive),,9.83% (active),59.9% (inactive),75% (inactive),113% (inactive),100% (inactive),
Nc1ccc2c(c1)Cc1cc(NC(=O)C(F)(F)F)ccc1-2,81.8% (inactive),102% (inactive),105% (inactive),60.1% (inactive),,105% (inactive),97.7% (inactive),
CC1Cc2c(Cl)ncnc2N(C)c2ccc(Cl)cc21 (stereo unspecified),2.19% (active),3.3% (active),6.73% (active),7.64% (active),,36.9% (inactive),10.1% (inactive),
CC(C)CCNCC(C)(C)O,,112% (inactive),109% (inactive),109% (inactive),109% (inactive),109% (inactive),116% (inactive),110% (inactive)
CCCCC1COc2cccc3c2N1C=C/C3=C\C(=O)n1ccc2ccccc21 (stereo unspecified),,-16.4% (active),46.4% (inactive),48.6% (inactive),,101% (inactive),68.2% (inactive),89.9% (inactive)
Cc1ccc(S(=O)(=O)Oc2ccc(Br)cc2Br)cc1,70.7% (inactive),,58.6% (inactive),75.7% (inactive),49.3% (inactive),78.3% (inactive),45.9% (inactive),

SMILES,growth (T-47D breast),growth (MDA-MB-435 melanoma),growth (SW-620 colon),growth (MCF7 breast),growth (HCT-116 colon),growth (HCC-2998 colon),growth (KM12 colon),growth (BT-549 breast)
CCCCC(CC)COC(=O)C[N+](C)(C)CCOC(c1ccccc1)c1ccccc1 (stereo unspecified),,0.527% (active),52.2% (inactive),33.6% (inactive),31.7% (inactive),3.56% (active),,17.6% (inactive)
COc1cc(-c2nc(SCCC(C)C)nc(Nc3ccc(S(N)(=O)=O)cc3)c2C#N)cc(OC)c1OC,,22.2% (inactive),36.3% (inactive),16.9% (inactive),3.77% (active),35.2% (inactive),19.9% (inactive),27.6% (inactive)
Cc1cc(C)nc(SCC(=O)Nc2cccc(N=Cc3ccccc3O)c2)n1,,99.2% (inactive),99.1% (inactive),94.3% (inactive),,121% (inactive),107% (inactive),92.9% (inactive)
CCOC(=O)COc1c(C)cc(SSc2cc(C)c(OCC(=O)OCC)c(C)c2)cc1C,91.3% (inactive),,99.5% (inactive),92.6% (inactive),104% (inactive),112% (inactive),72.4% (inactive),
COc1ccc2c(c1)C(C)Cc1c(Cl)nc(C)nc1N2C (stereo unspecified),39.6% (inactive),-20.5% (active),24.8% (inactive),19.7% (inactive),,30.3% (inactive),21% (inactive),
COc1ccc(-c2cc(-c3ccc(OC)c(OC)c3)nc(SCCCCCC(=O)NO)n2)cc1,-1.6% (active),40.7% (inactive),32.8% (inactive),54.4% (inactive),,86.7% (inactive),63.9% (inactive),
COc1ccc(C(=O)CSc2nccc(Nc3ccc(C(=O)O)cc3)n2)cc1,102% (inactive),,95.6% (inactive),101% (inactive),95.7% (inactive),104% (inactive),101% (inactive),
COC(=O)c1c(C)[nH]c(/C=C2\N=C(c3ccc[nH]3)C=C2OC)c1C,,-44.9% (active),1.56% (active),1.82% (active),-75% (active),-40.9% (active),-2.32% (active),0.541% (active)
C=CCCC1(C)NC(=O)NC1=O (stereo unspecified),,,102% (inactive),92.4% (inactive),96.6% (inactive),104% (inactive),,100% (inactive)
O=C(NCCO)c1cccnc1,,106% (inactive),96.1% (inactive),98.5% (inactive),99% (inactive),103% (inactive),,108% (inactive)
O=C(CSc1nc2ccc([N+](=O)[O-])cc2[nH]1)Nc1cccc(Cl)c1,,20.5% (inactive),39.9% (inactive),15.3% (inactive),14.7% (inactive),34.4% (inactive),23.9% (inactive),17.2% (inactive)
COCCCNc1nc(NC(=O)c2cc(Br)cc(C(F)(F)F)c2)cc(-c2cccnc2)n1,65% (inactive),88.4% (inactive),86.9% (inactive),83.8% (inactive),,114% (inactive),105% (inactive),
N#CCCc1c[nH]c2ccccc12,,,92% (inactive),94.8% (inactive),92.8% (inactive),113% (inactive),,97.6% (inactive)
COc1cc(-c2nc(SCCC(C)C)nc(Nc3ccccc3)c2C#N)cc(OC)c1OC,,92.9% (inactive),104% (inactive),92.7% (inactive),91.7% (inactive),116% (inactive),100% (inactive),96.4% (inactive)
CC(C)c1ccc(C(=O)Nc2sc3c(c2C#N)CCC(=O)C3)cc1,,-14.4% (active),-19.1% (active),4.86% (active),-2.81% (active),20.7% (inactive),5.49% (active),-9.76% (active)
CCN(CC)c1cc(N)c(Cc2c(N)cc(N(CC)CC)cc2Cl)c(Cl)c1,,38.7% (inactive),80% (inactive),24.7% (inactive),38.3% (inactive),47% (inactive),,24.9% (inactive)
CC/C=C(\C)C(CCC)(CN=O)C(=O)OCC (stereo unspecified),,117% (inactive),109% (inactive),102% (inactive),92.2% (inactive),96.2% (inactive),112% (inactive),112% (inactive)
COc1ccc(C(=O)c2nccc3cc(OC)c(OC)cc23)cc1OC,79.4% (inactive),,96% (inactive),93.2% (inactive),92.9% (inactive),,104% (inactive),
Cc1cc[n+](CCCCCCCCCC[n+]2ccc(C)cc2)cc1,,102% (inactive),103% (inactive),93.6% (inactive),96.4% (inactive),92.8% (inactive),,101% (inactive)
O=C1/C(=C\c2cn(CC(O)CN3CCCCC3)c3ccccc23)c2ccccc2N1c1c(Cl)cccc1Cl (stereo unspecified),,-93.3% (active),-91.8% (active),-77.5% (active),-78.6% (active),-82.4% (active),-95.3% (active),-86.1% (active)
O=C1NC(=O)C(Cc2ccccc2)(Cc2ccccc2)N1,,96.4% (inactive),101% (inactive),96.2% (inactive),90.9% (inactive),104% (inactive),,90.4% (inactive)
Cn1cc(-c2noc(-c3cn(C)c4ncc(F)cc34)n2)c2ccccc21,42.3% (inactive),72.8% (inactive),56.1% (inactive),34.1% (inactive),,86.6% (inactive),62.7% (inactive),
Cc1cccc(/C=C2\N=C(c3ccccc3)N(c3ccc(S(N)(=O)=O)cc3)C2=O)c1,85.2% (inactive),,104% (inactive),82.1% (inactive),83.9% (inactive),99.8% (inactive),98.1% (inactive),
